High-throughput results: PubChem, National Center for Advancing Translational Sciences (NCATS)
This is a sample that favours compounds with a hit; in the whole collection about 2.5% have one here.
Cruzain Triton – cruzain (T. cruzi) inhibition with detergent | Potency, µM, for inactives: max response, negative = inhibition, most hits filed as inhibitors | purified cruzain, Z-FR-AMC fluorescence, 0.01% Triton | 200,000 tested, 0.43% active | AID 1478;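 note: plate controls were neutral wells for no effect and buffer without enzyme for full effect; nearly all actives have a fitted effect of over 40% in size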
Target sequence (P25779 123-467 limits assumed): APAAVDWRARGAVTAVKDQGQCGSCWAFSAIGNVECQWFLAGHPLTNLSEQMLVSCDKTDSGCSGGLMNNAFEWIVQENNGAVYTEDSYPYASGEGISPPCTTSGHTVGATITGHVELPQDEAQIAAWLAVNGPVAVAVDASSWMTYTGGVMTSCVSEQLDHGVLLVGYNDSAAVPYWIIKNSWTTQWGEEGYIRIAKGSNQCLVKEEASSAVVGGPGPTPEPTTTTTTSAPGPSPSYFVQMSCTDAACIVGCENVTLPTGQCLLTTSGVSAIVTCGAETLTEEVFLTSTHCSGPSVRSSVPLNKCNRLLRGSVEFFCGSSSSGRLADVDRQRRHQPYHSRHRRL
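15 min RT preincubation of 1.5 nM cruzain with compound, then 2 uM Z-FR-AMC added; kinetic AMC fluorescence, 60 s delta. Triton X-100 0.01%, pH 5.5.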
Cruzain noTriton – cruzain (T. cruzi) inhibition without detergent | Potency, µM, inactives show max response, negative = inhibition, hits mostly inhibitors | P25779 | AID 1476 | 200,000 tested, 2.3% active | purified cruzain, Z-FR-AMC fluorescence, no detergent;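 note: plate controls were enzyme without inhibitor for no effect and buffer without enzyme for full effect; nearly all actives have a fitted effect of over 40% in size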
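Detergent-free condition (0.00005% Triton X-100) in acetate buffer pH 5.5 with DTT. 1.5 nM enzyme and compound were pre-mixed 15 min, then 2 uM Z-FR-AMC substrate added; reaction progress from fluorescence change between first and third reads (60 s).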
The depositor's hits bear a star; ? = inconclusive. Calls come from the whole dose curve; as a rule, active = well fitted curve in the direction sought with a large enough effect; inconclusive = small, poorly fitted or top-dose-only effect, or another doubt; inactive = no such curve, though single readings can be large; an effect the other way counts as inactive or inconclusive. Potency is the fitted concentration of half-maximal effect.

SMILES	Cruzain Triton	Cruzain noTriton
COc1ccc(N2CCN(C(CNC(=O)CC(C)C)c3ccc4c(c3)OCO4)CC2)cc1 (stereo unspecified)	-1.0%	-16.0%
c1csc(Cc2nn3c(-c4n[nH]c5c4CCC5)nnc3s2)c1	-4.1%	?
Cc1cc(C)nc(NC(=NCCc2c[nH]c3ccccc23)NC(=O)c2ccco2)n1	-3.3%	?
COc1ccccc1CNC(=O)c1c(O)c2cc(OC)c(OC)cc2[nH]c1=O	-6.4%	3.16µM*
Cc1cc2c(cc1S(=O)(=O)Nc1ccc(C(C)C)cc1)OCCN2C	-0.8%	13.0%
COc1ccc(-c2nn(CCC(=O)O)cc2/C=C2\SC(N)=NC2=O)cc1OC	-3.9%	2.8%
O=C(Nc1ccc2[nH]c3c(c2c1)CCCC3)c1ccco1	-10.2%	-16.7%
Cc1ccc(CSc2nc(-c3ccccc3C)nc3c2Cc2c(CO)cnc(C)c2O3)cc1	-2.7%	7.9%
CC(C)c1ccc(NC(=O)CSc2ncccc2C(=O)Oc2cccc([N+](=O)[O-])c2)cc1	-7.5%	15.8µM*
Nc1nc(SCC(=O)NCc2ccccc2Cl)[nH]c(=O)c1NC(=O)c1ccccc1F	3.3%	?
Cc1cc(NC(=O)CSc2nc3ccccc3c(=O)n2-c2ccccc2)no1	11.3%	-10.6%
O=C(COC(=O)CNC(=O)c1ccccc1)Nc1nc(-c2ccccc2)cs1	25.1µM*	?
CC(C)c1ccc(OCC(=O)NC(=S)Nc2ccc3c4c(cccc24)CC3)cc1	1.2%	25.1µM*
CC(C)CC(=O)Nc1cccc(-c2cn3cccnc3n2)c1	-15.6%	-6.5%
O=C(NCC(c1cccs1)S(=O)(=O)c1cccs1)c1c(F)cccc1F (stereo unspecified)	0.2%	-6.6%
CCOc1ccc(NC(=O)Cn2c(=O)n(CCC(=O)NCCc3ccccc3)c(=O)c3ccccc32)cc1	0.1%	1.3%
Clc1nc(Cl)nc(N(c2ccccc2)c2ccccc2)n1	-1.9%	-10.0%
COc1ccccc1Nc1nc(-c2sc(NC(=O)C(C)(C)C)nc2C)cs1	-2.3%	-3.9%
COc1ccccc1CNc1ccc(-c2nc(C(C)C)no2)cc1[N+](=O)[O-]	-3.6%	?
Cn1cc(C(=O)NCCc2ccccc2)c(=O)c2cc(S(=O)(=O)N3CCCCC3)ccc21	0.0%	-2.5%
Cn1nccc1C(=O)OCC(=O)Nc1nc(-c2ccccc2)cs1	-8.2%	-5.9%
Cc1cc(C)cc(Nc2nc3c(S(=O)(=O)c4ccccc4)nnn3c3ccccc23)c1	-5.9%	?
COc1cccc(Nc2ncc3nc(CCc4ccccc4)c(=O)n(C)c3n2)c1	-0.8%	-2.7%
N#Cc1c(N)nc(SCC(=O)NC2CCCCC2)c(C#N)c1-c1ccc(Cl)cc1	-2.7%	15.8µM*
Cc1ccc(-c2cc(C(=O)OCC(=O)c3ccccc3)c3cccc(Cl)c3n2)cc1	-1.0%	-24.6%
SMILES	Cruzain Triton	Cruzain noTriton
CCOc1ccc(S(=O)(=O)c2c(C(=O)c3ccc(C)c(C)c3)cnc3ccccc23)cc1	-2.7%	20µM*
Cc1cc(C)nc(NC(=NCCc2c[nH]c3ccccc23)NC(=O)Nc2ccccc2)n1	-2.6%	?
CCOc1cc(/C=C2\C(=O)N(c3nc(-c4ccc(Br)cc4)cs3)N=C2c2ccccc2)ccc1O	?	3.16µM*
CCOC(=O)CC1C(=O)NCCN1C(=O)c1cc2c(=O)n3cccc(C)c3nc2s1 (stereo unspecified)	-18.6%	8.4%
COc1cccc(NC(=O)C(C)n2c(=O)cc(C(F)(F)F)c3c(C)nn(C)c32)c1 (stereo unspecified)	-1.5%	?
CCc1nc2sc3ccccc3c(=O)c2c(=O)n1Cc1ccco1	-13.8%	-28.0%
CCOc1ccc(-c2cc(NC(=O)Nc3ccccc3Cl)c(C(=O)OC)s2)cc1	-4.2%	-26.4%
CCOc1ccc(C(=O)CSc2nnc(N)s2)cc1	-5.8%	25.1µM*
COc1ccc(C2CC(=O)c3cc(-c4nc(-c5cccc([N+](=O)[O-])c5)cs4)c(=O)n(-c4cccc(C)c4)c3C2)cc1 (stereo unspecified)	-2.9%	?
CC(C)(C)C(=O)Cn1c(=O)n(-c2ccccc2)c(=O)c2c3c(sc21)CCC3	-5.1%	-9.0%
Cc1ccc(NC(=O)c2cc(S(=O)(=O)NC3CCCCC3)ccc2F)cc1Cl	1.4%	7.2%
Cc1c(C)n(Cc2ccccc2)c2ccc(C(=O)NCc3ccccc3F)cc12	0.8%	?
O=C(CCN1Cc2ccccc2C1)c1ccc2c(c1)OCCO2	-25.2%	?
COc1ccc2c(c1)cc1c(=O)n(CC(=O)NC3CC3)nc(C)n12	-0.3%	11.8%
CCOC(=O)C1CCN(C(=O)Nc2ccc3c(c2)nc(C)n3C)CC1	3.5%	-2.7%
O=C(CSc1ncc2c(n1)-c1ccccc1N(Cc1ccc(Cl)cc1)S2(=O)=O)c1ccccc1	2.5%	10.2%
Cc1ccc(NC(=O)CC2Nc3ccccc3NC2=O)cc1Cl (stereo unspecified)	?	25.1µM*
COc1ccccc1C(=O)NNC(=S)NC(=O)c1sc2ccccc2c1Cl	8.0%	10µM*
Cc1nc2ccc(S(=O)(=O)N(CC(=O)Nc3ccc(Cl)cc3)Cc3ccccc3)cc2s1	-5.7%	5.7%
CCc1ccc(Oc2coc3cc(OCC(=O)Nc4cc(C)ccc4C)ccc3c2=O)cc1	2.2%	25.1µM*
Cc1cc(O)ccc1Nc1nc(-c2sc(N)nc2C)cs1	-20.1%	?
Cc1noc(C(=O)Nc2ccc3c(c2)OCO3)c1Cl	-5.8%	-2.6%
Cc1ccc(-n2c(SCC(=O)NCc3ccc(F)cc3)nc3c([nH]c4ccccc43)c2=O)cc1	-4.2%	15.8µM*
Cc1cc(C)c(NC(=O)CSc2cn(CC(=O)N3CCOCC3)c3ccccc23)c(C)c1	-3.0%	?
O=C1c2ccccc2C(O)N1c1ccc(Cl)cc1 (stereo unspecified)	-2.2%	-27.1%
SMILES	Cruzain Triton	Cruzain noTriton
COc1cc(/C=C/c2nc(C#N)c(NCCc3ccccc3)o2)cc(OC)c1OC	8.6%	?
Cc1ccc(-c2csc(N(Cc3ccccc3)C(=O)COc3ccccc3)n2)cc1	5.9%	7.94µM*
C=C(C)CN(CC)c1nc(N)c2c(N)nc3c(c2c1C#N)CC(=O)N3C12CC3CC(CC(C3)C1)C2	-3.3%	3.98µM*
Cc1ccc(NC(=O)CCC(=O)N2CCSc3ccccc32)cc1	-4.4%	-4.5%
CSc1ccc(Cl)c(C(=O)NCc2ccco2)c1	?	20µM*
N#CC1=C(N)n2c(s/c(=C\c3ccco3)c2=O)=C(C#N)C1c1ccco1 (stereo unspecified)	-9.4%	-24.8%
COc1ccc(S(=O)(=O)N(CC(=O)N2CCC(C)CC2)c2ccc(C)cc2)cc1	-6.8%	8.1%
CCOC(=O)C1CCN(C(=O)c2nn(-c3ccc(C)cc3)c(=O)n(C)c2=O)CC1	-1.4%	-3.4%
CCc1ccccc1NC(=O)CCCn1c(=O)c2cccn2c2ccccc21	-24.2%	-27.2%
CCOC(=O)/C=c1\s/c(=C\c2ccc(C(F)(F)F)cc2)c(=O)n1CC(=O)NCc1ccco1	-4.2%	?
Cc1ccc(NS(=O)(=O)c2ccc(Cl)c(NC(=S)NC(=O)C3CCCCC3)c2)cc1Cl	1.8%	31.6µM*
O=C(Nc1ncc(Cc2cccc(Cl)c2)s1)C1CCCO1 (stereo unspecified)	-2.6%	-3.6%
COC(=O)c1c(NC(=O)CSc2nc3ccccc3c(=O)n2-c2ccccc2)sc(C)c1C	-3.0%	12.6µM*
CCCCN(C)CCCNC(=O)Cn1ncc2c3ccccc3n(Cc3ccccc3F)c2c1=O	-2.7%	-0.7%
